# Reference: PubChem BioAssay (NCATS)
# Records with an inconclusive call do not appear. Values without a mark were called inactive. The source made the active and inactive calls. Unless noted, the call rests on the fitted dose curve; in most records, active means well fitted curve in either direction with a large enough effect (not every such curve was filed as active); inconclusive means small, poorly fitted or top-dose-only effect, or another doubt; inactive means flat fitted curve, though single readings scatter.
# Target: Cytochrome P450 1A2 (Homo sapiens) (UniProt P05177)
# Test: p450-cyp1a2 (AID 410; calls by dose curve; further: potency means the concentration at half of the fitted maximal effect)
# Conditions: recombinant CYP1A2, luciferin-ME demethylation, luminescence; series mostly up to 57 µM; activity change, negative = inhibition: at the top concentration
# Procedure, shortened: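 O-Demethylation of luciferin 6' methyl ether by human CYP1A2 is monitored as luciferase luminescence. Substrate sits at Km (100uM); enzyme is 20nM. Values are scaled to 57 uM furafylline as maximal inhibition.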
# Sequence of Cytochrome P450 1A2 (Homo sapiens) (P05177 whole entry, looked up): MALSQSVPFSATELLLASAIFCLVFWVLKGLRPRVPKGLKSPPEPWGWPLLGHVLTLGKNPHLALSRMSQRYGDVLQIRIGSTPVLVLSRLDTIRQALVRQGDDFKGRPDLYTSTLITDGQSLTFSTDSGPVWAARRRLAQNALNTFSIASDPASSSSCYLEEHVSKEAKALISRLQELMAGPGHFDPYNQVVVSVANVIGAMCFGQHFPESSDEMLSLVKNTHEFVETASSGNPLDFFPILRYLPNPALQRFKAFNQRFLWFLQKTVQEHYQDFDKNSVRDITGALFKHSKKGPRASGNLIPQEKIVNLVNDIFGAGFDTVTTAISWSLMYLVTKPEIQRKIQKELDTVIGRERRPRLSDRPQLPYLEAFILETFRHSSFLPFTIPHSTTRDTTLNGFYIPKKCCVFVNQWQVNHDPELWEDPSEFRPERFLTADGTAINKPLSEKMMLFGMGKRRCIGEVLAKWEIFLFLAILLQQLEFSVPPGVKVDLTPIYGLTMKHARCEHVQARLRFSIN
row,Compound,Potency
1,CCCC[C@@H]1C[C@H]1C(NC(=O)Cc1ccccc1)c1ccc(Cl)cc1 (stereo partly specified),2.51 µM (active)
2,CCCC[C@@H]1C[C@H]1C(NC(=O)c1cccs1)c1ccc(C(F)(F)F)cc1 (stereo partly specified),2 µM (active)
3,CCCC[C@@H]1C[C@H]1C(NC(=O)c1ccco1)c1ccc(C(=O)OC)cc1 (stereo partly specified),3.98 µM (active)
4,CCCC[C@@H]1C[C@H]1C(NC(=O)c1ccc(C(F)(F)F)cc1)c1ccc(C(=O)OC)cc1 (stereo partly specified),15.8 µM (active)

# Target: Mitogen-activated protein kinase 10 (Mus musculus) (UniProt Q61831)
# Test: JNK3 AlphaScreen Assay (AID 530);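 further: kinase came from lysate of stimulated human HepG2 cells; signal reports phosphorylation of biotinylated GST-cJun 1-79 at Ser73 with 10 µM ATP; on the % scale 0 is the no-effect control and ±100 the full control effect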
# Conditions: JNK3 lysate, c-Jun phosphorylation; series mostly up to 57.1 µM; activity change, negative = inhibition: at the top concentration
# Procedure, shortened: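 Activity was read by AlphaScreen after JNK3-containing HepG2 lysate (cytokine pre-activated) phosphorylated biotinylated GST-cJun with 10 uM ATP at room temperature. Phospho-Ser73 cJun antibody with Protein-A acceptor beads provided detection.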
row,Compound,"activity change, negative = inhibition [%]"
1,CCCC[C@@H]1C[C@H]1C(NC(=O)c1cccs1)c1ccccc1C(F)(F)F (stereo partly specified),16.7
2,CCCC[C@H]1C[C@@H]1[C@@H]1N(P(=O)(c2ccccc2)c2ccccc2)[C@](CO)(c2ccccc2)CC12CC2,-6.46
3,COc1cc2nc3c(c([Si](C)(C)C(C)(C)C)c2cc1OC)Cn1c-3cccc1=O,6.29
4,CCCC/C=C/C(NC(=O)c1cccs1)c1ccccc1 (stereo unspecified),10.7
5,CCCC[C@@H]1C[C@H]1C(NC(=O)c1ccccc1)c1ccc(Cl)cc1 (stereo partly specified),13.3
6,CCCC[C@@H]1C[C@H]1C(NC(=O)c1ccccc1)c1ccccc1 (stereo partly specified),13.4
7,S=C(Nc1ccccc1)Nc1ccccc1C#Cc1ccccc1,-23
8,CCC/C=C(\CCC)C(NP(=O)(c1ccccc1)c1ccccc1)c1ccc(C(F)(F)F)cc1 (stereo unspecified),6.29
9,COc1ccc2nc3c(cc2c1)Cc1ccccc1-3,0.236
10,CCC[C@@H]1C[C@@]1(CCC)C(NS(=O)(=O)c1cccc2cccnc12)c1ccc(Cl)cc1 (stereo partly specified),0.442
11,CCCC[C@@H]1C[C@H]1C(NC(=O)c1ccccc1)c1ccccc1C(F)(F)F (stereo partly specified),5.89
12,COC(=O)[C@@]1(Cc2ccc(OC)cc2)[C@@H]2[C@@H](CC(=O)[C@H]2CC(=O)C(=O)N2CCCC2)CN1C(=O)c1ccccc1,-9.48
